HTT aggregate: mutant huntingtin aggregation inhibition. actives 1.1% (n = 220,000). Potency, µM (series often up to 46.1 µM), usual class: inhibitors. AID 1688. PC12 HttQ103-GFP aggregates, Acumen cytometry, 40 h; also: nearly all actives have a fitted effect of over 60% in size
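Steps: seed 1500 PC12 HTTQ103-GFP cells/well; add tebufenozide, 100 nM final; add compound titration; add ATPLite reagent; quantify GFP aggregates by laser scanning cytometry.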
PNC inhibitor: blocks assembly of the perinucleolar compartment | PC3M PTB-GFP, PNC prevalence imaging, 16 h; active compounds read low | activity change (PNC), negative = inhibition, % at 10 µM | actives 3.1% (n = 140,000);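 active = readout at or below -70, meaning at least 70% loss of cells showing the perinucleolar compartment, a nuclear body marking cancer cells; inconclusive = readout between -30 and a set limit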
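Read-out is percentage of cells bearing a perinucleolar compartment, from automated 20x imaging of fixed, Hoechst-stained PC3M PTB-GFP cells. Cells were seeded 4 h, then exposed 16 h to compound (23 nl of library stock) in duplicate plates.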
HTT cytoprotect: cytoprotection in Huntington HTT-Q103 PC12 cell model; AID 1471; PC12 HTT-Q103 induced, cytoprotection, ATP luminescence, 40 h; Potency, µM (series often up to 56.4 µM), hits mostly activators; actives 0.14% (n = 230,000); also: nearly all actives have a fitted effect of over 45% in size
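Readout: ATPlite luminescence (ATP level). Model: stable PC12, inducible Htt exon1 Q103-GFP. Inducer: tebufenozide, 100 nM final. Compounds: dose series. No G418 in medium.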
NPSR antagonist: antagonists of human neuropeptide S receptor cAMP signaling. Q6W5P4. CHO-NPSR cells, cAMP TR-FRET, antagonist mode. Potency, µM (doses to about 38.3 µM), usual class: inhibitors. actives 1% (n = 220,000). AID 1461; also: nearly all actives have a fitted effect of over 50% in size
Target sequence (Q6W5P4 whole entry, looked up): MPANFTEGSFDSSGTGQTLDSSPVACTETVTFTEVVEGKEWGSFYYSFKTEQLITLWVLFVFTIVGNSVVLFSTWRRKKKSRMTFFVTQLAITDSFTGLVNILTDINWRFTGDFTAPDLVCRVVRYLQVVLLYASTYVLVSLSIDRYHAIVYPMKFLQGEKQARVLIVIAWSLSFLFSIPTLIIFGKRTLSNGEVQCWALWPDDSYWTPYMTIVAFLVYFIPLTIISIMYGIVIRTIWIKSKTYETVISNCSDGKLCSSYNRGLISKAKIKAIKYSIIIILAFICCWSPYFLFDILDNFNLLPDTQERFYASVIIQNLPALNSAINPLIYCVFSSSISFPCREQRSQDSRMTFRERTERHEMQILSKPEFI
IMPase inh: cell-permeable inhibitors of inositol monophosphatase (IMPase). P97697. CHO-M1 cells, IP1 accumulation, HTRF TR-FRET ratio. inhibition (IP1 accumulation), % at 46.1 µM. 120,000 tested, under 10 active. AID 901; active = well fitted curve in the direction sought with a large enough effect in the signal ratio, not every such curve was filed as active; inconclusive = small, poorly fitted or top-dose-only effect, or a change in a side signal; inactive = no such curve, though single readings can be large or run the other way; the % refers to the signal ratio;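 also: cells stimulated with carbachol in lithium chloride buffer; higher means more IMPase inhibition seen as more IP1 and lower FRET ratio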
Target sequence (P97697 whole entry, looked up): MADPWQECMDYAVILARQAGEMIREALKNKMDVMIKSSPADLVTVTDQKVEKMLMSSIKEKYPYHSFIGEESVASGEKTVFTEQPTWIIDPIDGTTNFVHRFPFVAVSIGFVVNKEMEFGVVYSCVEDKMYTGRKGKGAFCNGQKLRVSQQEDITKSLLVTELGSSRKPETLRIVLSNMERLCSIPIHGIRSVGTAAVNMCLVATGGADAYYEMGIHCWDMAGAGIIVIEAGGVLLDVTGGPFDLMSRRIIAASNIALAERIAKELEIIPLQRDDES
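Elevated IP1 in lysates lowers TR-FRET signal (665/620 ratio and 620 channel reported). Cells were CHO-M1, given carbachol (50 uM as added) plus 50mM LiCl, pH 7.4, 30 min, 37C; compounds titrated up to 46 uM; AC50 by Hill equation.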
IMPase Li inh: cell-permeable IMPase inhibitors with lithium potentiation; Potency, µM (top dose mostly 59.4 µM), most hits filed as inhibitors; AID 1457; actives 0.35% (n = 210,000); CHO-M1 cells, IP1 TR-FRET (IP-One), carbachol + lithium;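 also: IP1 builds up when IMPase is blocked and the TR-FRET signal falls; nearly all actives have a fitted effect of over 50% in size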
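CHO cells stably expressing M1 receptor (2000/well) were cultured 16–30 h, then exposed to compounds with a small lithium addition for 30 min at 37C. IP1 was measured by TR-FRET competition; AC50 from Hill fits.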
Of the large screens only hits and unclear results are named; the others gave an inactive call; ! = a repeat was not active. An excerpt weighted towards active compounds, which were near 3.4% of everything screened. Unless noted, calls follow the shape of the dose curve; as a rule, active = well fitted curve in the direction sought with a large enough effect; inconclusive = small, poorly fitted or top-dose-only effect, or another doubt; inactive = no such curve, though single readings can be large; an effect the other way counts as inactive or inconclusive.

O=C1CN(C(=O)CSc2nc(-c3ccc(Cl)cc3)cs2)c2ccccc2N1	PNC inhibitor -113 (no result: HTT cytoprotect, IMPase inh)
CCCCNC(=O)Cn1cnc2sc(C)c(S(=O)(=O)N3CCN(c4ncccn4)CC3)c2c1=O	none (no result: PNC inhibitor, IMPase inh)
COc1c(N2CCNC(C)C2)c(F)cc2c(=O)c(C(=O)O)cn(C3CC3)c12 (stereo not drawn)	HTT cytoprotect 3.2µM! (no result: PNC inhibitor, NPSR antagonist, IMPase inh)
COC(=O)c1ccc(C(NC(=O)OCc2ccccc2)/C(=C/[C@@H](C)C(=O)NC2CCCCC2)c2cccnc2)cc1 (stereo partly drawn)	none (no result: HTT aggregate, PNC inhibitor, NPSR antagonist, IMPase inh)
COc1cc(NC(=O)c2cccc(COCC(F)(F)C(F)F)c2)cc(OC)c1OC	PNC inhibitor -100
COc1ccccc1N1CCN(C(c2cccs2)C(C)NC(=O)c2cccnc2)CC1 (stereo not drawn)	HTT aggregate inconclusive, HTT cytoprotect 5.6µM (no result: PNC inhibitor, IMPase inh)
Cc1cc(C)nc(NS(=O)(=O)c2ccc(NC(=O)C3(c4ccccc4)CCCC3)cc2)n1	PNC inhibitor -115 (no result: IMPase Li inh)
COC(=O)C1CCN(S(=O)(=O)c2ccc(NC(C)=O)cc2)CC1	none
Cc1ccsc1C(=O)N1CC(=O)Nc2ccccc21	PNC inhibitor inconclusive
NC(=O)C(=O)O	none (no result: HTT aggregate, PNC inhibitor)
CCN(CC)S(=O)(=O)c1ccc(NC(=S)NC(=O)C(C)C)cc1	none (no result: IMPase inh)
Cc1cccc(Oc2nc3c(c(=O)n(C)c(=O)n3C)n2C)c1	none (no result: PNC inhibitor)
CNC(=O)C(N)CSC(C)C1=C(C)c2cc3[n-]c(cc4nc(cc5[n-]c(cc1n2)c(C)c5CCC(=O)O)C(CCC(=O)O)=C4C)c(C)c3C(C)SCC(N)C(=O)NC.[Fe+2] (stereo not drawn)	none (no result: PNC inhibitor, NPSR antagonist, IMPase inh, IMPase Li inh)
COCC1=C2c3ccccc3[C@@H]3CNC(=O)C3(C(=O)OC)C[C@@H]2n2c(=O)n(-c3ccccc3)c(=O)n2C1 (stereo partly drawn)	none (no result: HTT aggregate, PNC inhibitor, NPSR antagonist, IMPase inh)
COc1ccc(NC(=O)CC(=O)Nc2ccc(OC)cc2OC)c(OC)c1	PNC inhibitor -127
CCCC[P+](CCCC)(CCCC)Cc1ccc(NC(=O)[C@@H](Cc2ccc3ccccc3c2)NC(=NC2CCCCC2)NC2CCCCC2)cc1	none (no result: HTT aggregate, PNC inhibitor, NPSR antagonist)
Clc1cccc(-c2nc3ccccn3c2Nc2ccc3c(c2)OCCO3)c1	none (no result: HTT aggregate, PNC inhibitor, HTT cytoprotect, NPSR antagonist, IMPase Li inh)
CCCCNC(=O)CCNS(=O)(=O)c1ccc(Br)cc1	none
CCOc1cc(C(=O)NCCN2CCOCC2)cc(OCC)c1OCC	PNC inhibitor -100.0
Cc1c(C(=O)Nc2ccc(Oc3ccccc3)cc2)sc2nc3n(c(=O)c12)CCC3	HTT aggregate 4.5µM
COc1ccc(N2C(=O)c3ccccc3NC2c2ccc(OC)c(COc3ccccn3)c2)cc1 (stereo not drawn)	none
C=CCc1cccc(/C=N/NC(=O)CNc2ccccc2)c1O	HTT aggregate 11µM
Cc1cc(C)n(-c2nc(Nc3ccccc3)nc(-n3nc(C)cc3C)n2)n1	PNC inhibitor inconclusive, IMPase Li inh inconclusive
O=[N+]([O-])c1ccc(-c2nc(NCc3ccccc3)c3ccccc3n2)cc1	none
COc1cc(/C=C2/C(=O)ON=C2c2ccccc2)ccc1O	NPSR antagonist inconclusive (no result: IMPase inh)
CCOC(=O)c1ccc(NC2OC(=O)c3ccccc32)cc1 (stereo not drawn)	PNC inhibitor -94
Cn1cccc1/C=N/NC(=O)c1ccn[nH]1	PNC inhibitor -119
N#Cc1c(-c2ccccc2)nc(SCC(=O)N(c2ccccc2)c2ccccc2)[nH]c1=O	none
C(=C\c1nc(-c2ccccc2)oc1Nc1ccc2ccccc2c1)/c1ccccc1	HTT cytoprotect inconclusive (no result: HTT aggregate, PNC inhibitor, NPSR antagonist, IMPase inh)
CCCCN1C=CC(=C2N=c3cccc([N+](=O)[O-])c3=N2)C=C1	HTT aggregate 0.89µM (no result: IMPase inh)
CCCCC(=O)Nc1ccc(NC(=O)CC)cc1OC	PNC inhibitor -84
CC(C)(C)C(=O)OCOP(=O)(OCOC(=O)C(C)(C)C)C(C)(Oc1ccc(O)cc1)P(=O)(OCOC(=O)C(C)(C)C)OCOC(=O)C(C)(C)C	none (no result: HTT aggregate, PNC inhibitor, NPSR antagonist, IMPase inh)
Cc1cc(C)cc(C(=O)N(C)[C@H](Cc2ccc(-c3ccccc3)cc2)C(=O)N[C@@H](Cc2c[nH]c3ccccc23)C(=O)O)c1	none (no result: HTT aggregate, PNC inhibitor, NPSR antagonist)
COC(=O)C1=CN(Cc2cccs2)C=C(C(=O)OC)C1c1cccc(Cl)c1	NPSR antagonist inconclusive (no result: PNC inhibitor, IMPase inh)
Cc1ccc(NS(=O)(=O)c2ccc(C(=O)N3CCN(c4ccccn4)CC3)cc2)cc1	HTT aggregate 11µM
CCOc1cc(C2C3=C(CCCC3=O)N(C)C3=C2C(=O)CCC3)cc(Cl)c1O	PNC inhibitor -100
CCN(CC)c1ncnc2scc(C3COc4ccccc4O3)c12 (stereo not drawn)	HTT aggregate inconclusive, PNC inhibitor -100.0, IMPase inh inconclusive
O=C1c2ccccc2C(=O)c2c(NCCCN(CCO)CCO)cccc21	HTT aggregate inconclusive, NPSR antagonist 13µM (no result: PNC inhibitor, IMPase inh)
CCCCCCCCC	none (no result: HTT aggregate, PNC inhibitor, NPSR antagonist, IMPase inh)
C[C@@H]1CC[C@H]2C(=O)O[C@H](CN=[N+]=[N-])CN2[C@@H]1c1ccc(Br)cc1	none (no result: HTT aggregate, PNC inhibitor, NPSR antagonist, IMPase inh, IMPase Li inh)
O=C(COC(=O)c1ccc([N+](=O)[O-])s1)NC(c1ccccc1)c1ccccc1	PNC inhibitor -116.5 (no result: HTT cytoprotect, IMPase inh)
C=CCOc1ccc(CNc2ccc3[nH]c(=O)[nH]c3c2)cc1	none (no result: PNC inhibitor, IMPase inh)
CC(=O)Nc1c(I)cc(I)c(C(=O)O)c1I	none (no result: PNC inhibitor, NPSR antagonist, IMPase inh)
Cc1cccnc1CN1CCN(C(=O)c2cc(COc3ccc4ncccc4c3)on2)CC1	HTT aggregate 6.3µM (no result: PNC inhibitor, IMPase inh, IMPase Li inh)
O=C(O)c1ccc(NC2=C(Cl)C(=O)c3ccccc3C2=O)cc1	HTT aggregate inconclusive, NPSR antagonist inconclusive (no result: PNC inhibitor, IMPase inh, IMPase Li inh)
N#CCc1ccc(C(=O)c2ccccc2)s1	PNC inhibitor -82
COC(=O)c1ccc(OCCOc2ccccc2)cc1	none
CC1CCN(c2nc(-c3ccccc3)c(C#N)c(=O)[nH]2)CC1	NPSR antagonist 13µM
CCc1ccc(NC(=O)CSc2nc3ccccc3c(=O)n2CCCN2CCC(C)CC2)cc1	HTT aggregate 22µM, NPSR antagonist inconclusive (no result: PNC inhibitor, IMPase inh)
Cc1ccc(C=Nc2ccccc2C(N)=O)cc1	PNC inhibitor -113
O=c1[nH]c(SCc2ccccc2Cl)nc2c1CCC2	PNC inhibitor -101
CC(NC(=O)c1cccnc1)C(c1cccs1)N1CCN(c2ccccc2F)CC1 (stereo not drawn)	none (no result: PNC inhibitor, IMPase inh, IMPase Li inh)
CC(C)n1c(NCCc2ccccc2)nc2c1c(=O)n(C)c(=O)n2C	HTT aggregate 11µM, IMPase inh inconclusive
COc1ccc(-c2cc(C(F)(F)F)n3nc(C(=O)NCc4ccco4)cc3n2)cc1	PNC inhibitor -114
